HCV inh = HCV inhibition. hit rate 3.4% among 340,000. Potency, µM (series often up to 41.8 µM), actives largely listed as inhibitors. Huh7.5.1 HCVcc-Cre infection, luciferase reporter, 44 h
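Seed cells (1,000/well) for 4 h; treat with compound and infect with HCVcc-Cre, moi about 0.5. Incubate 44 h, then detect luciferase activity.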
Vaccinia mCherry = vaccinia inhibition (mCherry reporter) | hit rate 0.63% among 310,000 | Potency, µM (series often up to 36.5 µM), usual class: inhibitors | Vaccinia virus mCherry reporter infection, fluorescence; calls by dose curve; tested in A549 cells; also: nearly all actives have a fitted effect of over 35% in size
FMDV inh = foot and mouth disease virus antiviral activity; FMDV antiviral cell-based qHTS; Potency, µM (series often up to 57.9 µM), most hits filed as inhibitors; hit rate 1.2% among 410,000; AID 1159524; calls by dose curve; tested in HEK293T cells; also: read-out not given here; nearly all actives have a fitted effect of over 45% in size
HCMV inh = human cytomegalovirus inhibition; HFF cells, HCMV-luciferase reporter, 72 h; hits give low values; activity change, negative = inhibition, % at 57.5 µM; hit rate 4.5% among 410,000; AID 1259415; in the data active = activity change below about -60%; inconclusive = no clear call, values can overlap the other calls; inactive = above about -39%
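Two compound doses tested in HFFs infected with HCMV-luciferase, MOI 1 PFU/cell, 72 h at 37C. Lysate luminescence read with OneGlo; data normalized against buffer-only and 10uM Salinomycin inhibitor controls.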
Sm TGR block = blocks Schistosoma mansoni thioredoxin glutathione reductase | Q962Y6 | hit rate 3% among 360,000 | Potency, µM (doses to about 114 µM), most hits filed as inhibitors | purified TGR, DTNB reduction, TNB absorbance 405 nm; also: nearly all actives have a fitted effect of over 60% in size
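TGR 20 nM + NADPH 100 uM (dispensed conc.), cpd preinc 15 min RT; start with NADPH (500 uM addition) then DTNB (15 mM addition). Kinetic TNB absorbance, 405 nm filter. Four-parameter Hill fit across titration.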
VACV Venus inh = vaccinia inhibition (Venus reporter) | AID 720580 | Vaccinia virus Venus reporter expression, fluorescence | Potency, µM (top dose mostly 36.5 µM), hits mostly inhibitors | hit rate 0.46% among 330,000; calls by dose curve; tested in A549 cells; also: nearly all actives have a fitted effect of over 30% in size
A number is an active result; – = inactive; ? = inconclusive; · = not tested or not shown; + = active, no number; ! = repeats disagree; [ ] = dose if it differs, or a comment. This is a sample that favours compounds with a hit; in the whole collection about 9.3% have one here. Unless noted, calls follow the shape of the dose curve; as a rule, active = well fitted curve in the direction sought with a large enough effect; inconclusive = small, poorly fitted or top-dose-only effect, or another doubt; inactive = no such curve, though single readings can be large; an effect the other way counts as inactive or inconclusive.

SMILES	HCV inh	Vaccinia mCherry	FMDV inh	HCMV inh	Sm TGR block	VACV Venus inh
CCCC(=O)NC(C)c1nc2ccccc2n1CC (configuration not stated)	–	–	–	–	–	–
CC(C)(C)C1CCSC2=NCCC[C@]2(c2ccccc2)C1 (some centres not stated)	·	–	–	–	·	–
Cc1cc(S(=O)(=O)NCc2ccncc2)c(C)cc1Br	·	–	–	-87.5	–	–
Cc1cccc(C)c1OC(=O)Cc1ccccc1[N+](=O)[O-]	–	–	–	-63.7	–	–
CC(=O)c1cccc(NCc2ccccc2-c2nnc(-c3ccccc3)o2)c1	·	–	–	–	–	–
COc1cccc(C(C)(O)c2nc(-c3cccc(C(=O)O)c3)cs2)c1 (configuration not stated)	·	–	–	–	·	–
C=CC[C@H]1CC(C)=C[C@H](CC=C)N1C(=O)c1cc(COc2ccccc2SC)on1	12.6µM	–	?	–	–	–
CCOC(=O)C1CCN(S(=O)(=O)c2ccc3c4c(cccc24)C(=O)N3CC)CC1	–	–	–	–	·	–
O=C(/C=C/c1cccnc1)c1ccc(O)cc1	–	–	–	-88	45µM	–
CC(=O)Nc1ccc(NC(=O)C(C)Oc2ccccc2F)cc1 (configuration not stated)	–	·	–	–	–	·
Cc1nc(NC(=O)COC(=O)/C=C/c2ccco2)c(Cl)cc1Cl	–	·	–	–	8.91µM	·
O=C(NC(=S)NNC(=O)c1ccccc1[N+](=O)[O-])c1ccc(Br)cc1	–	?	–	–	–	–
Cn1c(CS(=O)Cc2c(Cl)cccc2Cl)nnc1SCc1c(Cl)cccc1Cl (configuration not stated)	–	·	–	–	–	·
CC(NCC(O)COC1CCC(C(C)(C)C)CC1)c1ccccc1 (configuration not stated)	?	·	?	?	–	·
C=CCn1c(O)c(N=Nc2ccccc2C)c2ccccc21	–	?	–	–	18µM	–
Cc1cc(N2CCN(c3ccccc3)CC2)n2ncnc2n1	–	–	?	?	–	–
Cc1ccc(-c2csc(=Nc3cccnc3)n2CCCn2ccnc2)cc1C	?	–	15.8µM	-94.7	–	?
Cc1ccccc1C(=O)Nc1cccc(OCc2cc(=O)n3c(C)csc3n2)c1	·	–	–	–	–	–
Cc1ccccc1CN(C)C1CCN(C)CC1	–	·	–	–	–	·
COc1ccc2c(c1)CC1(CN2C)C(=O)NC(=O)N(c2ccc(F)cc2)C1=O (configuration not stated)	–	·	–	–	?	·
CCOc1ccc(S(=O)(=O)N(C)c2ccc(OCC(=O)Nc3nc4ccccc4s3)cc2)cc1	?	?	?	?	–	?
COc1ccc(C(CNC(=O)c2oc3ccc(OC)cc3c2C)N2CCCC2)cc1 (configuration not stated)	?	–	–	–	–	–
Cc1cc(S(=O)(=O)Nc2ccc(C(=O)NCC(c3ccco3)N3CCCCC3)cc2)ccc1F (configuration not stated)	–	–	–	–	–	–
COc1ccc(CN2[C@@H](CC(=O)O)c3ccccc3S2(=O)=O)cc1	–	–	–	–	·	–
CC1=CC(C)(C)n2c(O)c(N=NC(N)=S)c3cc(C)cc1c32	?	·	–	-67.8	–	·
SMILES	HCV inh	Vaccinia mCherry	FMDV inh	HCMV inh	Sm TGR block	VACV Venus inh
COc1ccc(C2=Nn3c(nnc3-c3ccccc3)SC2)cc1OC	–	·	–	–	–	·
CCOC(=O)CNC(=O)N1CCN(c2nnc(C)c3c(C)n(-c4ccc(Cl)cc4)nc23)CC1	·	–	–	–	–	–
CCOc1ccc(S(=O)(=O)N2CCN(C(=O)c3cc([N+](=O)[O-])ccc3N3CCOCC3)CC2)cc1	–	·	–	–	–	·
O=C(NNc1ccc(-c2csnn2)cc1)c1ccccc1C(F)(F)F	–	–	–	–	–	–
c1ccc2c(c1)-c1nc3ccccc3cc1C2N1CCCCC1 (configuration not stated)	·	–	–	-101.8	·	–
CC[C@]12c3[nH]c4ccc(OC)cc4c3CCN1C(=O)C(CC(=O)NCc1cccc(C(F)(F)F)c1)C[C@@H]2C(=O)N1CCN(C(=O)c2ccco2)CC1 (some centres not stated)	?	–	–	–	·	–
CCOC(=O)C1(Cc2ccccc2C)CCCN(Cc2cc(OC)c(O)c(OC)c2)C1 (configuration not stated)	–	–	–	–	4.5µM	–
COC(C[C@H](O)CC(=O)[C@H](C)OCc1ccccc1)OC	–	–	–	–	45µM	–
CN1CCC(N(C)CC(O)c2ccccc2)CC1 (configuration not stated)	–	–	–	?	12.6µM	–
CCC(Sc1nc2nccnc2c(=O)n1Cc1ccc(OC)cc1)C(=O)NC1CCCCC1 (configuration not stated)	·	–	7.1µM	–	–	–
CN1/C(=C/C(=O)c2nc(S(C)(=O)=O)ncc2Cl)C(C)(C)c2ccccc21	?	28µM	10µM	·	–	?
Cc1ccc(S(=O)(=O)Nc2nc(C)c(C(=O)NN)s2)cc1	–	–	–	–	71µM	–
CN(C1CCCC1)C1CCN(C(=O)CNC(=O)/C=C/c2ccccc2)CC1	–	–	–	?	–	–
Cc1nc2cc(NC(=O)c3ccc(S(=O)(=O)N(C)c4ccccc4)cc3)ccc2o1	6.3µM	–	22µM	-69	–	–
CCCN1CCN(CCCNC(=O)c2cc3c(Cl)nc4ccccc4c3s2)CC1	·	–	–	-80	–	–
CN1c2ccccc2C(C)(C)C12CC(c1cccc(S(=O)(=O)N3CCCC3)c1)=NO2 (configuration not stated)	?	–	–	-72	–	–
CC(=O)Nc1cc(OC(C)=O)c2nonc2c1OC(C)=O	?	7.9µM	?	-104	8.9µM	7.9µM
CN(C)c1ccc(C(=O)n2nnc3ccccc32)cc1	–	–	·	–	–	–
CCOC(=O)/C=C/C(=O)Nc1ccc(S(=O)(=O)N(C)c2ccccc2)cc1	?	–	?	–	40µM	–
CCOC(=O)N1CCN(C2CC(=O)N(c3ccc(Cl)c(Cl)c3)C2=O)CC1 (configuration not stated)	–	·	–	–	20µM	–
Cn1nccc1C(=O)Nc1sc2c(c1C#N)CCCC2	–	·	–	–	–	·
O=c1[nH]c2ccccc2cc1CN(c1ccccc1)S(=O)(=O)c1ccccc1	–	–	–	-64	–	–
CCn1c(O)c(N=NC(=O)c2ccc(CSc3nncn3C)cc2)c2ccccc21	?	–	–	?	–	?
CCOc1cc(S(=O)(=O)NCc2ccncc2)c(C)cc1C	–	–	–	–	–	–
Fc1cccc(-c2n[nH]c(=S)n2-c2ccccc2)c1	–	·	–	–	–	·
CN(c1ccccc1)S(=O)(=O)c1ccc(NC(=O)c2ccc(-c3ccccc3)cc2)cc1	·	–	?	-96	–	?
COc1ccc2c(c1OC)CN1CCc3cc4c(cc3[C@H]1C2)OCO4	11µM	?	?	·	–	–
COCCNC(=O)c1cc(-c2ccc(-c3ccccc3)cc2)nc2ccccc12	10µM	?	–	-77.2	–	–
COc1ccc(C=Cc2ccc3ccccc3n2)c(OC)c1	·	?	?	-88	·	–
CCN(C(=O)COC(=O)c1cc([N+](=O)[O-])ccc1N1CCOCC1)c1ccccc1	–	·	–	–	–	·
